The values that follow come from PubChem BioAssay (NCI).

About 83,000 compounds went through this panel and 20% of them were active in at least one assay; those are over-represented in the sample as a whole.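 Percent growth is the endpoint: 0 to 100 indicates growth inhibition (40 means 60% inhibition), 0 means no net growth, and negative values indicate cell death.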 A number with no mark means an inactive call. Active and inactive are the calls of the source. The calls were made as follows: active = growth percent below 10; inactive = the rest.

Common to all, as to assay: NCI-60 one-dose screen, 48 h (100 = growth as untreated, 0 = no growth, -100 = all killed)
Holding throughout (settings): 10 µM unless noted

The test system of test [1] is SR leukemia.
The test system of test [2] is RPMI-8226 leukemia.
Test [3] concerns OVCAR-8 ovarian.
Test [4] deals with OVCAR-5 ovarian.
Test [5] has as its system OVCAR-4 ovarian.
The test system of test [6] is SK-OV-3 ovarian.
In test [7] the test system is IGROV1 ovarian.
Test [8] deals with OVCAR-3 ovarian.
Test [9] has as its system HS 578T breast.
Test [10] deals with NCI/ADR-RES ovarian.

Consider `O=[N+]([O-])c1ccc(C(Br)c2ccc([N+](=O)[O-])cc2)cc1`, for which the growth in test [1] was 7.81% (active); in test [2] it was 66.1%; in test [3], 63.2%; in test [4], 124%; in [5], 64.3%; in test [6], 97.3%. Moreover, the growth was -53.2% (active) in test [7], 110% in [8], 107% in test [9] and 91.5% in test [10].

As for `O=S(=O)(O)c1cnccn1`, the growth in test [1] is 110%; in test [2] it was 104%; in test [3], 107%; in [4] it was 96.6%; in test [5], 113%; in [6], 89.6%. Besides, the growth in test [7] was 105%; in test [8] it was 103%; in [9] it was 112%; in [10] it was 102%.

`COC(=O)C(=[N+]=[N-])C(=O)c1ccc([N+](=O)[O-])o1`: the growth in test [1] is 58.4%; in test [2], 78.8%; in test [3] it was 82%; in [4], 110%; in test [5], 106%; in [6] it was 97.2%. The growth in [7] is 97.6%; in test [8], 88.3%; in test [9], 90.3%; in [10], 93.1%.

Regarding `Cc1nnc(N/N=C/c2ccc([N+](=O)[O-])o2)[nH]c1=O`, the growth in test [1] is 8.26% (active); in test [2] it was 42.1%; in test [3], 21.1%; in [4] it was -2.06% (active); in test [5] it was 29.4%; in test [6] it was 10.4%. For the same compound, the growth in test [7] was 21%; in test [8], -7.14% (active); in test [9] it was 22%; in [10], 8.65% (active).

For the compound `CC(=O)OC1CC2CCC1(C)C2(C)C` (stereo not given), the growth in test [1] is 97.6%; in test [2], 108%; in test [3], 98.9%; in [4] it was 94.9%; in [5], 113%; in [6], 111%. For the same compound, the growth in test [7] is 106%; in [8], 103%; in test [9] it was 103%; in [10], 108%.

Consider `CCCCCCCCCCCCCCCCCC1=NCCCN1CCO`, for which the growth in test [1] is 95.6%; in test [2], 103%; in test [3], 101%; in test [4] it was 98.5%; in test [5] it was 112%; in test [6], 97.6%. For the same compound, the growth in test [7] was 105%; in [8], 114%; in [9], 101%; in test [10], 105%.

`CCCCCCCCCCCCNCCCc1ccccc1`: the growth was -34.3% (active) in test [1]; 6.17% (active) in test [2]; 79.3% in test [3]; 81.2% in test [4]; 46.5% in test [5]; 103% in test [6]. The growth in [7] is 75.4%; in test [8], 83%; in [9], 88.6%; in [10] it was 75.1%.

As for `Cc1cc(=O)oc2cc(O)cc(O)c12`, the growth in test [1] is 106%; in test [2], 111%; in test [3] it was 105%; in [4] it was 96.4%; in test [5], 104%; in test [6] it was 104%. Also, the growth in test [7] is 108%; in test [8], 99.2%; in [9], 106%; in test [10], 108%.

Turning to `CN(C)CCSC1=Nc2ccc(Cl)cc2C(c2ccccc2Cl)N(C)C1` (stereo not given), the growth in [1] was 44.1%; in test [2] it was 50.7%; in test [3], 78.8%; in test [4], 88.4%; in test [5], 39.4%; in test [6] it was 72%. The growth in test [7] was 41.6%; in test [8] it was 59.9%; in test [9], 24.2%; in test [10], 66%.

In the case of `CC(=O)c1ccc2c(c1)CCc1ccccc1-2`, the growth was 103% in test [1]; 108% in test [2]; 109% in [3]; 88.9% in test [4]; 98.8% in test [5]; 101% in [6]. Also, the growth was 119% in test [7], 125% in [8], 103% in [9] and 119% in [10].

Regarding `CCCCCC[C@@H](O)C/C=C\CCCCCCCC(=O)OCCOC`, the growth in test [1] was 122%; in test [2], 102%; in test [3] it was 101%; in test [4], 103%; in test [5] it was 98.4%; in [6], 114%. Moreover, the growth in test [7] is 114%; in [8] it was 112%; in [9], 101%; in [10] it was 104%.

For the compound `CCOC(=O)c1cc(CC)sc1NC(=O)CC(C)=O`, the growth in test [1] is 35.1%; in test [2], 37.4%; in test [3] it was 43%; in test [4] it was 96.7%; in [5], 43.3%; in test [6], 84.6%. The growth in test [7] is 59.7%; in test [8], 65.3%; in test [9], 49.9%; in [10], 40%.

Turning to `COc1cc(OC)c(/C=C/c2c3ccccc3cc[n+]2C)c(OC)c1`, the growth in test [1] was -18.2% (active); in test [2], 6.51% (active); in test [3] it was 5.21% (active); in test [4], 56.5%; in test [5] it was 24.9%; in test [6], 35%. The growth in [7] was 13.2%; in test [8], 5.9% (active); in [9] it was 46.3%; in [10], 96.6%.

In the case of `CC1=CC(=NC(=O)CBr)C=C/C1=N\S(=O)(=O)c1ccccc1`, the growth in test [1] was 58.3%; in [2] it was 84.5%; in [3], 66.6%; in test [4], 122%; in test [5], 50.6%; in test [6], 91.7%. For the same compound, the growth is -3.37% (active) in test [7], 8.58% (active) in [8], 89.1% in [9] and 89.4% in test [10].

Turning to `CC(/C=N/NC(N)=S)Cc1ccc(C(C)C)cc1` (stereo not given), the growth in [1] was 135%; in [2] it was 104%; in test [3], 79.3%; in [4] it was 86.6%; in test [5], 29.8%; in test [6], 85.8%. For the same compound, the growth in test [7] is 25.7%; in [8], 77.7%; in test [9] it was 71.7%; in [10] it was 64.4%.
